Experimental data from PubChem BioAssay AID1159580 (chemical genetic matrix, 2015).
In all, about 5,500 compounds went through this assay and about 2,000 (36%) were called active. Another 18% or so got no clear call; they are omitted. Cut-off read from the data, not from the text of the source: active = normalized growth mostly below about 0.91 (no sharp cut-off); inconclusive = no clear call, values can overlap the other calls; inactive = mostly above about 0.92. Some of the results follow.

Test: chemical genetic growth profiling, strain panel (AID 1159580);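 note: tested at 20 µM; growth read once vehicle control cultures reached saturation at 30 °C; 1 = growth at the plate median or of vehicle wells; lower values mean less growth of the strain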
Conditions: S. cerevisiae deletion strains, growth OD

Measured: normalized growth

CCCN(CCc1ccccc1)C1CCc2c(O)cccc2C1 (centres undefined)
inactive: locus YAL013W, strain DEP1, hits give low values 0.992 | locus YAL040C, strain CLN3, hits give low values 1.02 | locus YCL061C, strain MRC1 (second series), hits give low values 1 | locus YDR363W, strain ESC2, hits give low values 1.02 | locus YER002W, strain NOP16, hits give low values 1 | locus YGR229C, strain SMI1, hits give low values 0.988 | locus YJR075W, strain HOC1, hits give low values 1 | locus YMR263W, strain SAP30, hits give low values 1 | locus YMR307W, strain GAS1, hits give low values 0.997 | locus YNL153C, strain GIM3, hits give low values 0.957 | locus YNL175C, strain NOP13, hits give low values 1 | locus YNL224C, strain SQS1, hits give low values 1.01 | locus YOR083W, strain WHI5 (second series), hits give low values 1.02 | locus YPL055C, strain LGE1, hits give low values 0.973
